The record followed here is PubChem BioAssay AID2284356 (EPA ToxCast).

Inconclusive results are not listed. Active and inactive are the calls of the source. How the source made its calls: active means hit-call score of the fitted dose curve at least 0.9, where 1 is the maximum; inconclusive means response in the unintended direction; inactive means score below 0.9.

Sequence of zebrafish Estrogen Receptor (ER1), esr1 (gene 259252) (P57717 whole entry, looked up): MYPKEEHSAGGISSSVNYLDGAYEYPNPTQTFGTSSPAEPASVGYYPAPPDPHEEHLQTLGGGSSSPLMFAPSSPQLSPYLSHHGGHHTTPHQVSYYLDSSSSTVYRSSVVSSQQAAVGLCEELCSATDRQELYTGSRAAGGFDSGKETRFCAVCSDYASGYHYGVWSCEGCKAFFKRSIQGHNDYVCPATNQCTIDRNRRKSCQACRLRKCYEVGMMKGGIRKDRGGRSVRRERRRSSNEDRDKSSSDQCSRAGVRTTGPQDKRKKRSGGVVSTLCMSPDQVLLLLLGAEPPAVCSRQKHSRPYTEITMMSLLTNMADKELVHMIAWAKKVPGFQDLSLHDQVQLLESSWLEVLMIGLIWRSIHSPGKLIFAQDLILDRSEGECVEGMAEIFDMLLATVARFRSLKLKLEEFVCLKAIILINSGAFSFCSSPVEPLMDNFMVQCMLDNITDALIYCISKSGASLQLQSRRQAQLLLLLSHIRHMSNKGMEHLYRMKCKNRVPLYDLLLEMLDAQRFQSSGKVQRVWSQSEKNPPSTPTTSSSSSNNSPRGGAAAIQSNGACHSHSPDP

For the assay, the target named is zebrafish Estrogen Receptor (ER1), esr1 (gene 259252) (UniProt P57717). Nature of the assay: ATG_zfER1_EcoTox2: Attagene TRANS-FACTORIAL EcoTox-2 HepG2 Assay for zebrafish Estrogen Receptor (ER1). How it is done:
ATG_EcoTox2 is a cell-based, multiplexed assay created by modifying the existing Attagene TRANS-FACTORIAL system to include a panel of nuclear receptors from some or all the following species: human (Homo sapiens), african clawed frog (Xenopus laevis), rainbow trout (Oncorhynchus mykiss), japanese medaka (Oryzias latipes), and zebrafish (Danio rerio). The ECOTOX2-FACTORIAL format uses HepG2, a human liver cell line, with measurements taken at 24 hours after chemical dosing in a 24-well plate. ATG_zfER1_EcoTox2 is one of 29 assay components calculated in the ATG_EcoTox2 assay. It is designed to make measurements of mRNA induction, a form of inducible reporter, as detected with fluorescence intensity signals by Reverse transcription polymerase chain reaction (RT-PCR) and Capillary electrophoresis technology.The assay endpoint ATG_zfER1_EcoTox2 was analyzed in the positive analysis fitting direction relative to DMSO as the negative control and baseline of activity. Using a type of inducible reporter, measures of mRNA for gain-of-signal activity can be used to understand the reporter gene at the transcription factor-level as they relate to the gene ER. Furthermore, this assay endpoint can be referred to as a primary readout, because this assay has produced multiple assay endpoints where this one serves a reporter gene function. To generalize the intended target to other relatable targets, this assay endpoint is annotated to the nuclear receptor intended target family, where the subfamily is steroidal.
Human liver HepG2 cells are transiently transfected with multiple reporter transcription units (MRTUs) in 6-well plates using FuGene 6 reagent (Roche; 3 ml FuGene/1 mg DNA). The MRTU constructs are regulated by a cis-regulating element (promoter). Each RTU expresses a GAL4-UAS that regulates the transcription of a nearby target reporter gene sequence. A major difference between the CIS and TRANS system is that in CIS activities of endogenous TFs are measured, whereas the TRANS assay evaluates changes in activities of exogenous, chimeric NR-Gal4 proteins. […] At the end of 24 hour incubation, total RNA was isolated using TriZol reagent (Invitrogen). The isolated RNA is then reverse-transcribed using oligo(dT) primer and Mo-MLV reverse transcriptase (Invitrogen) with DNAse I (Ambion) treatment for 30 min. The one-tenth of the produced cDNA was amplified by PCR using Taq DNA polymerase (Invitrogen) and two reporter sequence-specific primers. The PCR products were fluorescently labeled by primer extension with 6-arboxyfluorescein (6-FAM) 5'-labeled reporter sequence-specific primer (2 min at 95 C, 20 s at 68 C and 10 min at 72 C) and these products were digested with 5U of HpaI (New England Biolabs) for 2h at 37 C. The fragments were purified using Qiaquick PCR columns (Qiagen), analyzed on an ABI 3130xL genetic analyzer (Applied Biosystems) with peak positions identified by using a set of X-rhodamine (ROX)-labeled MapMarker1000 molecular weight standards (BioVentures). The raw capillary electrophoresis data was processed using Attagraph software (Attagene).
Turning to `CC(c1cc2ccccc2s1)N(O)C(N)=O` (centres undefined), the call was inactive.

Regarding `CC(C)(Oc1ccc(CCNC(=O)c2ccc(Cl)cc2)cc1)C(=O)O`, the result was inactive.

As to `CC(C)(Oc1ccc(C2CC2(Cl)Cl)cc1)C(=O)O` (centres undefined), the molecule was called inactive.

Turning to `C=C(c1ccc(C(=O)O)cc1)c1cc2c(cc1C)C(C)(C)CCC2(C)C`, the call was inactive.

As to `CC(C)(Oc1ccc(Cl)cc1)C(=O)O`, the call was inactive.

`C[C@]12C=CC(=O)C=C1CC[C@@H]1[C@@H]2C(=O)C[C@@]2(C)[C@H]1CC[C@]2(O)C(=O)CO`: the call was inactive.

With `CC(C)OC(=O)C(C)(C)Oc1ccc(C(=O)c2ccc(Cl)cc2)cc1`, the molecule was called inactive.

As for `Cc1ccc(C)c(OCCCC(C)(C)C(=O)O)c1`, the result was inactive.

Consider `C[C@@H]1C[C@H]2[C@@H]3CCC4=CC(=O)C=C[C@]4(C)[C@@]3(F)[C@@H](O)C[C@]2(C)[C@@]1(O)C(=O)COP(=O)(O)O`, for which the outcome was inactive.
